TTR transcr act: TTR transcription activation, primary screen. SH-SY5Y TTR promoter Gaussia luciferase, luminescence; 100% = recombinant luciferase protein wells. activation, % at 16.7 µM. actives 1.3% (n = 92,000). AID 1117267;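 active = activation above the mean of all tested compounds plus 3 SD, cut at about 9.5% in these data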;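 also: cells exposed to compounds for one day before reading; 0% = median of all test compound wells on the plate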
TTR inh HuH7: decreases TTR transcription in HuH7 cells in activator counter-screen; shares compounds with TTR transcr act; HuH7 TTR promoter-Gaussia luciferase reporter, luminescence; inhibition, % at 16.7 µM; actives 4% (n = 1,100); AID 1117279;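 active = average inhibition above the solvent-only control wells' mean plus 3 SD, cut at about 15% in these data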;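 also: 0% = cells with DMSO only and 100% = cells with inhibitor control FD; inhibitors lower well luminescence so higher value means more inhibition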
TTR up confirm: human TTR transcription activation, confirmation; shares compounds with TTR transcr act; SHSY5Y TTR promoter Gaussia luciferase, luminescence; 100% = purified Lucia enzyme wells, no cells; activation, % at 16.7 µM; 1,100 tested, under 10 active; AID 1117280;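 active = mean activation above a set limit taken from the earlier primary screen, cut at about 11% in these data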;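 also: 0% = DMSO-treated cells and 100% = recombinant Lucia luciferase without cells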
The depositor's hits bear a star. Many of the other results were omitted from the sample, so hits are more common in it than they were.

SMILES | TTR transcr act | others
CC1(c2nnnn2Cc2ccccc2)CSCC(=O)N1Cc1cccs1 (stereo not given) | -1
CSc1ccccc1NC(=O)COC(=O)CCC(=O)c1ccc(F)cc1 | -1
COC(=O)[C@]12C[C@H](CC(=O)NCC3CCCCC3)C(=O)N(Cc3ccc4c(c3)OCO4)C1=C[C@H](C(C)C)O[C@@H]2C1CC1 | 1
COC(=O)[C@]12C[C@H](CC(=O)N3CCN(C(=O)C4CC4)CC3)C(=O)N(Cc3ccc(Cl)cc3Cl)C1=C[C@H](COCc1ccccc1)O[C@@H]2C | 0
C/C(=N\NC(=O)CSc1nc(C)cc(C)n1)c1cccs1 | 0
Cc1ccccc1CN1CCCCC(NC(=O)C(C)(C)C)C1=O (stereo not given) | 2
CN(CC(=O)NC(=O)Nc1ccccc1F)Cc1ccccc1F | -1
CCCC1CCC2(CC1)CCC2OC(=S)Nc1cccc(C(F)(F)F)c1 (stereo not given) | 2
O=S1(=O)c2ccc(N3CCCC3)cc2Oc2ccccc2CN1Cc1cn(Cc2ccc(F)cc2)nn1 | 0
CCC(c1nnnn1-c1ccc2c(c1)OCCO2)N1CCN(C/C=C/c2ccccc2)CC1 (stereo not given) | 0
CNC[C@@H]1OCc2ccccc2-c2c(n(C)c3ccccc23)C(=O)N([C@@H](C)CO)C[C@@H]1C | -1
Cc1ccc(S(=O)(=O)N2CCNC(=O)C2)c(C)c1 | 6
CC1(C)CC(=O)C=C(c2ccc(I)cc2)C1 | 2
Cc1ccc(-c2cn(CCN)c(-c3ccncc3)n2)cc1 | 2
COc1ccc(NC(=O)c2c(C)nn(-c3ccccc3)c2Cl)cc1 | 1
Cn1c(=O)c2c(nc(CN3CCc4ccccc4C3)n2Cc2ccccc2)n(C)c1=O | -3
CC(C)(C)CC(=O)NCc1ccc(F)cc1 | 15* | TTR inh HuH7=-15;TTR up confirm=-1
O=C(CN1CCc2ccccc2C1)Nc1ccc(F)cc1 | 2
O=C(NCc1ccc(F)c(F)c1)C1CCC(=O)N(CCc2ccccc2)C1 (stereo not given) | 1
COCCSc1ccccc1C(=O)N1CCN(c2ccccc2)CC1 | 0
COCCNC(=O)C1(C)CCN(C(=O)c2cc(-c3ccccc3)cs2)C1 (stereo not given) | 2
Cn1c(=O)cc(OCCCC(=O)Nc2cc(-c3ccncc3)ccn2)c2ccccc21 | 1
Cc1cc(C)c(C(N)=O)c(Nc2ccc3c(c2)OCCO3)n1 | 10* | TTR inh HuH7=-11;TTR up confirm=0
Cc1ccc(-n2nc3ccc(NC(=O)c4ccc5c(c4)OCO5)cc3n2)cc1 | 1
Cc1ccc(-c2n[nH]c(=S)n2/N=C/c2ccncc2)cc1 | 10.0* | TTR inh HuH7=6;TTR up confirm=0
SMILES | TTR transcr act | others
CCOc1ccc(NC(=O)CN(C)C(=O)C2CC(=O)N(CCc3ccccc3)C2)cc1OCC (stereo not given) | 25* | TTR inh HuH7=-15;TTR up confirm=1
CCN(CC)CCSc1nnc2c3cc(C)ccc3n(Cc3ccccc3)c2n1 | -2
CCSc1nc2ccccc2n1S(=O)(=O)c1ccccc1 | 30* | TTR inh HuH7=4;TTR up confirm=0
O=C(NCCc1nc2ccccc2n1CCOc1cc(F)ccc1F)C1CCCCC1 | 1
CCC(c1nnnn1-c1c(C)cccc1C)N1CCN(CCN2CCOCC2)CC1 (stereo not given) | -1
CC1(C)C=C2C(N(CC3CC3)C(=N)N2C(=O)OCc2ccccc2)n2c(=O)n(-c3ccccc3)c(=O)n21 (stereo not given) | 0
CC(CCc1ccccc1)NC(=O)COC(=O)C1CCC(C(C)(C)C)CC1 (stereo not given) | 0
CCCCn1c(SCc2c(C)noc2C)nc2cc(S(N)(=O)=O)ccc21 | 16* | TTR inh HuH7=-24;TTR up confirm=0
CCCc1cc(=O)[nH]c(SCC(=O)NC2CCCCC2)n1 | 0
CCOC(=O)N1CCN(C2CCCN(C(=O)c3ccccc3SC)C2)CC1 (stereo not given) | 1
CCc1nn(C)c2c(=O)c(=O)c2n(C)[nH]1 | -1
CCCCCN1C/C=C\C(c2ccc(OC)cc2)N(Cc2ccc(F)cc2)C(=O)C1 (stereo not given) | 2
COC(=O)[C@]12C[C@H](CC(=O)NCC3CCCCC3)C(=O)N(Cc3ccc(Cl)cc3Cl)C1=C[C@H](COCc1ccccc1)O[C@@H]2C | -1
CSc1ccccc1NC(=O)CN(C)CC(=O)Nc1ccccc1C(F)(F)F | 12* | TTR inh HuH7=-19;TTR up confirm=0
COc1ccc(N(C(=O)Cc2cccs2)C(C(=O)NC2CCCC2)c2ccncc2)cc1 (stereo not given) | 18* | TTR inh HuH7=-6;TTR up confirm=-1
O=C(O)C1(C(=O)O)CCC2(CCCCC2)CC1 | 10.0* | TTR inh HuH7=-13;TTR up confirm=1
COc1ccc(NC2=Nc3cccc4cccc2c34)cc1 | 15* | TTR inh HuH7=-10;TTR up confirm=-1
CC(=O)O[C@H]1C=C[C@@H](NC(=O)OC(C)(C)C)C1 | 2
O=C(COCc1nc2ccccc2c(=O)[nH]1)NCC1CCCCC1 | 13* | TTR inh HuH7=-15;TTR up confirm=0
O=C(CSc1nnc(-c2ccco2)o1)c1ccc([N+](=O)[O-])cc1 | 0
C[C@@H]1CN([C@@H](C)CO)C(=O)c2cc(NS(C)(=O)=O)ccc2O[C@@H](C)CCCCO[C@H]1CN(C)Cc1ccc2c(c1)OCO2 | 1
COC(=O)[C@]12C[C@H](CC(=O)N3CCN(C(=O)C4CC4)CC3)C(=O)N(Cc3ccc(Cl)cc3Cl)C1=C[C@H](C(C)C)O[C@@H]2C1CC1 | -2
COc1ccc(N(C(=O)CNC(=O)c2cccs2)C(C(=O)NC2CCCC2)c2ccncc2)cc1 (stereo not given) | -1
COc1ccc(C(=O)N[C@H]2CC[C@@]34CCCN3C(=O)CCC[C@H]4[C@H]2C)cc1 | 0
CCOc1cc(NC(=O)c2ccco2)c(OCC)cc1NC(=O)CCc1ccccc1OC | -2
SMILES | TTR transcr act | others
COc1ccccc1CO/N=C/c1cccn1-c1nccc(N(C)C)c1C#N | -5
O=C(NCC(c1ccccc1)c1ccccc1)[C@H](Cc1c[nH]c2ccccc12)NC1(C(=O)NC2CCCCC2)CCC1 | 0
O=C(Cc1ccc(NC(=O)C2CCCN(C(=O)c3ccccc3)C2)cc1)Nc1cccc(C(=O)N2CCCC2)c1 (stereo not given) | 0
O=C(OCc1ccc(CSc2nnc(-c3cccc4ccccc34)o2)cc1)c1ccc(F)cc1 | -1
O=C(Nc1ccc(F)cc1)c1ccccc1NC(=O)C1CCCCC1C(=O)O (stereo not given) | -1
Cc1ccc(NC(=S)Nc2cccc(-c3n[nH]c(=S)o3)c2)cc1 | 74* | TTR inh HuH7=1;TTR up confirm=0
CC(C)C[C@H](NC1(C(=O)NC2CCCCC2)CCN(C)CC1)C(=O)NCC(c1ccccc1)c1ccccc1 | -4
O=S1(=O)CCOC[C@H](Cc2ccccc2)N1Cc1ccc(F)cc1 | 6
CCOC(=O)CC1(NC(=O)C2CCC(=O)N(CCc3ccccc3)C2)CCCCC1 (stereo not given) | 14* | TTR inh HuH7=-12;TTR up confirm=1
CC(=O)O[C@H]1[C@H](OC(C)=O)C[C@]2(OC(C)=O)C[C@H]1OC2=O | 3
CSC1=NCCN1C(=O)Cc1ccc(-c2ccccc2)cc1 | -1
COc1ccccc1N1CN(S(=O)(=O)c2ccc(C)cc2)c2nc3ccccc3nc21 | -1
O=C1CCN(Cc2ccccc2)C=C1c1ccc2ccccc2c1 | 10* | TTR inh HuH7=-15;TTR up confirm=-1
COc1ccc(CC(=O)N2CCN=C2SC)cc1OC | 1
COc1ccc(-n2c(SCC(=O)Nc3cc(C)on3)nc3c([nH]c4ccccc43)c2=O)cc1 | -1
CNC(=O)CSc1nnc(C(C)C)n1C | 0
Cc1ccc([N+](=O)[O-])cc1N=C(c1cccc([N+](=O)[O-])c1)N1CCOCC1 | 15* | TTR inh HuH7=-8;TTR up confirm=1
